Results filed as inconclusive are left out. Activity calls are given as the source filed them. Rule for the calls, unless noted: active = hit-call score of the fitted dose curve at least 0.9, where 1 is the maximum; inactive = score below 0.9.
Experiments:
[1] = APR_HepG2_CellCycleArrest_24hr: Apredica 24-hour HepG2 Assay for Cell Cycle Arrest (AID 2282905); conditions: imaging, actives raise or lower the signal;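 note: cell cycle arrest scored as ratio of 2N to 4N nuclear DNA content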
How it was run: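 Compounds at 0.39–200 uM (0.5% DMSO) for 24 h, then fixed and Hoechst 33342 stained. Cell-cycle analysis of nuclear DNA content by high-content imaging, fitted bidirectionally versus DMSO.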

[2] = APR_HepG2_NuclearSize_24hr: Apredica 24-hour HepG2 Assay for Nuclear Size (AID 2282907); conditions: high-content imaging, actives raise or lower the signal
How it was run: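 HepG2 cells exposed 24 h to compounds at 0.39–200 uM (0.5% DMSO), fixed, Hoechst 33342 stained and imaged at 20x; nuclear diameter measured by automated image analysis, fitted bidirectionally against DMSO controls.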

[3] = APR_HepG2_CellLoss_24hr: Apredica 24-hour HepG2 Assay for Cell Loss (AID 2282908); conditions: high-content imaging;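 for AC50: fit in both directions so a hit may be cell loss or gain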
How it was run: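 HepG2 cells exposed 24 hr to 0.39–200 uM compound in duplicate at 0.5% v/v final DMSO. Cells fixed in 3.7% formaldehyde and Hoechst 33342-stained. Cell number came from nuclear imaging at 20x. Bidirectional fit versus DMSO.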

[4] = APR_HepG2_MicrotubuleCSK_24hr: Apredica 24-hour HepG2 Assay for Microtubule CSK Stabilty (AID 2282909); conditions: HepG2 microtubule cytoskeleton imaging, actives raise or lower the signal
How it was run: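 HepG2 cells were treated 24 hr with compound at 0.39–200 uM in duplicate (0.5% DMSO final), then fixed and permeabilized. Alpha-tubulin immunofluorescence was imaged by high-content microscopy, with bidirectional fitting against DMSO and taxol as positive control.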

[5] = APR_HepG2_MitoticArrest_24hr: Apredica 24-hour HepG2 Assay for Mitotic Arrest (AID 2282910); conditions: high-content imaging, actives raise or lower the signal
How it was run: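 HepG2 cells, 24 h exposure at 0.39-200 uM (10 concentrations, duplicate, 0.5% DMSO). Fixed, stained for phospho-histone H3 with Hoechst; imaged by high-content microscopy, bidirectional fit versus DMSO.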

[6] = APR_HepG2_MitoMembPot_24hr: Apredica 24-hour HepG2 Assay for Mitochondrial Membrane Potential (AID 2282911); conditions: imaging, actives raise or lower the signal
How it was run: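 Cells are dosed for 24 hr across 0.39 to 200 uM with solvent held at 0.5% DMSO. They are then stained with 250 nM MitoTracker Red CMXRos for 30 min, fixed in 3.7% formaldehyde and imaged.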

[7] = APR_HepG2_MitoMass_24hr: Apredica 24-hour HepG2 Assay for Mitochondrial Mass (AID 2282912); conditions: high-content imaging, actives raise or lower the signal
How it was run: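 HepG2 cells exposed 24 hr to 0.39–200 uM compound, 0.5% v/v DMSO, in duplicate. Stained before fixation with 250 nM MitoTracker Red CMXRos for 30 min, then imaged at 20x with Hoechst nuclei. Fitted in both directions against DMSO.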

[8] = APR_HepG2_p53Act_24hr: Apredica 24-hour HepG2 Assay for p53 Activation (AID 2282913); conditions: high-content imaging, actives raise or lower the signal;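 note: p53 protein immunofluorescence averaged per cell in HepG2 with Hoechst nuclei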
How it was run: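 Human HepG2 liver cells; 24 hr cpd treatment, 0.39–200 uM, 0.5% DMSO final. Fixed in 3.7% formaldehyde, permeabilized with 0.5% Triton X-100, stained with anti-p53/Cy5 plus Hoechst 33342. Six images per well at 20x; gain or loss vs DMSO.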

[9] = APR_HepG2_CellCycleArrest_72hr: Apredica 72-hour HepG2 Assay for Cell Cycle Arrest (AID 2282914); conditions: high-content imaging, actives raise or lower the signal
How it was run: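 Read-out is Hoechst-stained nuclear DNA content measured by automated fluorescence imaging (20x, six images per well), fitted in both directions relative to DMSO. Human HepG2 liver cells received 0.39–200 uM compound for 72 hr at 0.5% v/v DMSO.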

[10] = APR_HepG2_CellLoss_72hr: Apredica 72-hour HepG2 Assay for Cell Loss (AID 2282915); conditions: high-content imaging
How it was run: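 HepG2 cells exposed 72 h to compound at 0.39–200 uM (10 concentrations, duplicate) in 0.5% DMSO. Fixed with 3.7% formaldehyde and Hoechst 33342-stained. Imaged at 20x; nuclear count gives cell number, fitted bidirectionally versus DMSO.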

[11] = APR_HepG2_P-H2AX_72hr: Apredica 72-hour HepG2 Assay for H2AX Phosphorylation (AID 2282916); conditions: imaging, actives raise or lower the signal;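 note: phospho-histone H2A.x immunostain intensity per cell marking DNA damage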
How it was run: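 HepG2 cells treated 72 h at 0.39–200 uM, 0.5% DMSO final, duplicates. Formaldehyde-fixed, Triton-permeabilised, immunostained for phospho-H2A.x with Hoechst; fluorescence imaged at 20x, bidirectional fit versus DMSO.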

[12] = APR_HepG2_MitoticArrest_72hr: Apredica 72-hour HepG2 Assay for Mitotic Arrest (AID 2282918); conditions: high-content imaging, actives raise or lower the signal
How it was run: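 Read-out is phospho-histone H3 immunofluorescence with Hoechst nuclear segmentation, imaged at 20x. Human HepG2 liver cells received ten concentrations (0.39–200 uM, final DMSO 0.5% v/v) for 72 hr before fixation. Gain or loss of signal was fitted relative to DMSO.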

[13] = APR_HepG2_MicrotubuleCSK_72hr: Apredica 72-hour HepG2 Assay for Microtubule CSK Stabilty (AID 2282919); conditions: HepG2 microtubule cytoskeleton, high-content imaging, actives raise or lower the signal
How it was run: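 HepG2 cells were exposed 72 hr to compound at 0.39–200 uM in duplicate (0.5% DMSO final), then fixed and permeabilized. Alpha-tubulin immunofluorescence was imaged by high-content microscopy, with bidirectional fitting against DMSO and taxol as positive control.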

[14] = APR_HepG2_P-H2AX_24hr: Apredica 24-hour HepG2 Assay for H2AX Phosphorylation (AID 2282920); conditions: high-content imaging, actives raise or lower the signal
How it was run: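 HepG2, 24 hr, cpd 0.39–200 uM (10 conc, duplicate), DMSO 0.5% v/v final. Fix 3.7% formaldehyde, Triton X-100 permeabilize, anti-phospho-H2A.x 1:200 + Hoechst 2 ug/mL. Imaged, bidirectional fit vs DMSO.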

[15] = APR_HepG2_StressKinase_72hr: Apredica 72-hour HepG2 Assay for Stress Kinase (AID 2282921); conditions: HepG2 stress kinase (phospho-c-Jun) imaging, actives raise or lower the signal
How it was run: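 HepG2 cells treated 72 hr with 0.39–200 uM compound, 0.5% v/v DMSO, duplicate wells. After formaldehyde fixation and Triton permeabilization, stained with anti-phospho-c-Jun (1:500) and Cy3 secondary, imaged at 20x. Fitted in both directions against DMSO.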

[16] = APR_HepG2_StressKinase_24hr: Apredica 24-hour HepG2 Assay for Stress Kinase (AID 2282922); conditions: HepG2 stress kinase (phospho-c-Jun) imaging, actives raise or lower the signal
How it was run: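 HepG2 cells exposed 24 h to 0.39–200 uM compound in duplicate (0.5% v/v DMSO final). Cells fixed in 3.7% formaldehyde, permeabilized and immunostained for phospho-c-Jun; read by high-content fluorescence imaging, fitted bidirectionally against DMSO.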

[17] = APR_HepG2_p53Act_72hr: Apredica 72-hour HepG2 Assay for p53 Activation (AID 2282923); conditions: high-content imaging, actives raise or lower the signal;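 note: average cellular p53 protein immunofluorescence intensity in HepG2 cells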
How it was run: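 HepG2 cells exposed 72 h to 0.39–200 uM in 0.5% DMSO, duplicates. Fixed, permeabilized cells immunostained for p53 (Cy5) with Hoechst; imaged at 20x, fluorescence analyzed bidirectionally against DMSO.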

[18] = APR_HepG2_MitoMass_72hr: Apredica 72-hour HepG2 Assay for Mitochondrial Mass (AID 2282924); conditions: high-content imaging, actives raise or lower the signal;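 note: MitoTracker Red CMXRos stain intensity per cell imaged as mitochondrial mass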
How it was run: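 HepG2 cells dosed 72 hr at 0.39–200 uM (0.5% DMSO), in duplicate. MitoTracker Red CMXRos 250 nM loaded 30 min before formaldehyde fixation; high-content fluorescence imaging, bidirectional fit versus DMSO.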

[19] = APR_HepG2_MitoMembPot_72hr: Apredica 72-hour HepG2 Assay for Mitochondrial Membrane Potential (AID 2282917); conditions: imaging, actives raise or lower the signal
How it was run: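 HepG2 cells dosed 72 hr with compound at 0.39–200 uM in duplicate, 0.5% v/v DMSO final. Mitochondria stained with 250 nM MitoTracker Red CMXRos for 30 min before formaldehyde fixation, imaged by high-content fluorescence; bidirectional fit versus DMSO.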

[20] = ACEA_ER_80hr: ACEA Biosciences xCELLigence Real-Time Cell Analysis on Estrogen Receptor Agonism for Proliferation (AID 2282667; active = hit-call score of the fitted dose curve at least 0.9, where 1 is the maximum); conditions: T47D proliferation, impedance (xCELLigence), 80 h
How it was run: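 Real-time electrical impedance tracked growth of the human breast line T47D, with the 80 h post-dosing value used. Dosing spanned eight 1:4 steps down from a 100 uM final top concentration, run in duplicate.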

Measured: AC50

CCCCCCCCN(C)C
not listed: [19] | [20]
inactive: all other assays above

OC(Cn1cncn1)(Cn1cncn1)c1ccc(F)cc1F
not listed: [20]
inactive: all other assays above

O=C1CN(N=Cc2ccc([N+](=O)[O-])o2)C(=O)N1
active: [3] 33.6 µM | [8] 58.6 µM | [10] 41.9 µM | [11] 65.2 µM | [12] 58.3 µM | [14] 56.7 µM | [17] 46.8 µM | [18] 90.5 µM
inactive: [20] | [5] | [6] | [7] | [19] | [15] | [16]
